A short description of test [1]: Cell Proliferation Assay against the TMD8 Cell Line (AID 651645).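 Note: cells exposed to compound for 48 h before reading.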 The conditions noted are these: TMD8 DLBCL cell line proliferation/viability; at 46.1 µM (top of the series) unless noted. The method, boiled down: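 TMD8 ABC DLBCL cells, 500 per well in phenol red-free RPMI with 5% FBS, were treated with compound by pin transfer and incubated 48 hours at 37C, 5% CO2. Viability was read by CellTiter-Glo luminescence, normalised to DMSO (100%) and 9.2 uM bortezomib (0%).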

Test [2] in a line: Cell Proliferation Assay against the HBL1 Cell Line (AID 651646).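 Note: cells exposed to compound for 48 h before reading.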 To be noted: HBL1 DLBCL cells; at 46.1 µM (top of the series) unless noted. The method, boiled down: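 HBL1, 500 cells/well, RPMI no phenol red + 5% FBS; cpd pinned, 48 h 37C/5% CO2; CellTiter-Glo, 15 min RT, luminescence. % activity: DMSO = 100%, bortezomib 9.2 uM final = 0%.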
The nature of test [3]: Cell Proliferation Assay against the TMD8 Cell Line (Caspase readout at 16 hrs) (AID 651712). Note: potency is the fitted concentration of half-maximal effect. In short, it runs like this: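 Caspase-Glo luminescence after 16 h compound exposure of TMD8 cells, 37 °C, 5% CO2. Medium: RPMI without phenol red, 5% FBS. Normalisation: DMSO = 0%, bortezomib 9.2 uM final = 100%.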
Test [4] addresses Tyrosine-protein kinase Yes (Homo sapiens) (UniProt P07947). Briefly: qHTS for small molecule inhibitors of Yes1 kinase: Primary Screen (AID 686947). Note: nearly all actives have a fitted effect of over 60% in size. Note: potency is the fitted concentration of half-maximal effect. In short, it runs like this:
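In this qHTS format, inhibition is expressed relative to DMSO controls with enzyme (maximum) and without enzyme (minimum). The 60 min room-temperature reaction uses 0.1 mM ATP, with ADP detected by luminescence.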
A general note: Quantitative high-throughput screening tests each substance at several concentrations.

The nature of test [5]: qHTS for small molecule inhibitors of Yes1 kinase: Counter Assay (AID 686950).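 Note: no kinase present so only ADP-Glo detection of a fixed ADP amount is tested; luminescence from ADP-Glo reporting ADP in a fixed ATP and ADP mixture; 0% = DMSO wells with ATP plus ADP and -100% = ATP-only wells without ADP.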 In short, it runs like this:
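No kinase present; 0.08 mM ATP + 0.02 mM ADP in 50 mM Tris pH 7.5, 10 mM MgCl2, 150 mM NaCl, 1 mM DTT; 20 min compound preincubation, 60 min RT, ADP-Glo luminescence, normalized to ATP/ADP (max) and ATP-only (min).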

The nature of test [6]: qHTS assay for small molecule agonists of the antioxidant response element (ARE) signaling pathway (AID 651741; active = well fitted activation curve with a large enough effect in the signal ratio; the % refers to the signal ratio; note: % of control where 0% means no effect). The method, boiled down: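 HepG2 ARE-bla reporter cells, 2,000/well; 5 h settle at 37 C/5% CO2; compound pin transfer (23 nL, DMSO); 16 h at 37 C; LiveBLAzer B/G FRET substrate, 2 h RT; fluorescence intensity read.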
A short description of test [7]: qHTS assay for small molecule activators of the p53 signaling pathway (AID 651743; active = well fitted activation curve with a large enough effect in the signal ratio, not every such curve was filed as active; the % refers to the signal ratio; note: % of control where 0% means no effect). To be noted: HCT-116 p53RE-bla, beta-lactamase FRET ratio, 16 h; activation: stronger effect = higher value. The method, boiled down: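 Reporter: beta-lactamase driven by p53 response elements, stably integrated in HCT-116 cells. Cells seeded at 4,000/well, 5 h preincubation, compound (DMSO) 16 h at 37 C; B/G FRET substrate 2 h RT; fluorescence intensity read.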

Test [8] can be described thus: qHTS assay for small molecule disruptors of the mitochondrial membrane potential - 1 hr assay (AID 651754; calls by dose curve; note: % is set by controls: 0 for no effect and ±100 for the full control effect; nearly all actives have a fitted effect of over 35% in size). The method, boiled down: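 In this qHTS format, a 1 hr compound treatment of HepG2 cells precedes Mito-MPS staining, and membrane potential is judged from aggregate (red) against monomer (green) fluorescence intensity.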
The nature of test [9]: qHTS assay for small molecule disruptors of the mitochondrial membrane potential - 5 hr assay (AID 651755; calls by dose curve; note: % is set by controls: 0 for no effect and ±100 for the full control effect; nearly all actives have a fitted effect of over 40% in size). In short, it runs like this:
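Read-out: ratiometric Mito-MPS fluorescence, green monomer (ex 490/em 535) vs red mitochondrial aggregate (ex 540/em 590). HepG2 cells treated 5 hr at 37C before 30 min dye loading.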

Test [10] concerns the target Tumor necrosis factor (Homo sapiens) (UniProt P01375). In words: qHTS assay to identify small molecules that stimulate Tumor Necrosis Factor-alpha (TNF-alpha) secretion (AID 651757; active = well fitted curve in the direction sought with a large enough effect in the signal ratio; the % refers to the signal ratio; note: 0% is about no effect). The method, boiled down:
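Using 3000 THP-1 cells per well, compounds and controls were applied for 17 hrs at 37 C. Detection followed with two labeled anti-TNF-alpha antibodies (cryptate donor, XL665 acceptor) for 3 hr at room temperature, measured by TR-FRET.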

Test [11] in a line: qHTS assay for environmental chemicals that activate the Aryl hydrocarbon Receptor (AhR) signaling pathway (AID 651777). Note: % of control where 0% means no effect; nearly all actives have a fitted effect of over 15% in size. To be noted: 1A2-DRE human hepatoma cells, luciferase, 24 h; stronger effect = higher value. The method, boiled down: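 AhR activation is scored as a rise in luciferase from a stable DRE–CYP1A2 promoter construct in human hepatoma cells. Treatment lasts 24 hr at 37 C; detection uses One-Glo after 30 min at room temperature.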

Test [12] has as its target Peroxisome proliferator-activated receptor alpha (Homo sapiens) (UniProt Q07869). Briefly: qHTS assay for small molecule agonists of the peroxisome proliferator-activated receptor alpha (PPARalpha) signaling pathway (AID 651778). For max response: % of control where 0% means no effect. Note: potency is the fitted concentration of half-maximal effect. The conditions noted are these: PathHunter PPARalpha complementation, chemiluminescence, 6 h; max response: stronger effect = higher value. The method, boiled down: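 Enzyme-fragment complementation assay in which ligand-bound PPARalpha translocates and forms an active enzyme that generates chemiluminescence. Cells were plated overnight, exposed to compound for 6 hr at 37 C, and then given detection reagent for 60 min at room temperature.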

The target of test [13] is Nuclear receptor ROR-gamma (Homo sapiens) (UniProt P51449). In words: qHTS assay for small molecule antagonists of the retinoid-related orphan receptor gamma (ROR-gamma) signaling pathway (AID 651802).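 Note: luciferase reporter luminescence driven by ROR response element; % is set by controls: 0 for no effect and ±100 for the full control effect; nearly all actives have a fitted effect of over 60% in size.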 The method, boiled down: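 Doxycycline-induced reporter activity in engineered CHO cells (TET-inducible ROR, RORE-LUC) was measured by luminescence after 16hr compound exposure at 37C.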

A short description of test [14]: qHTS assay for small molecule antagonists of the retinoid-related orphan receptor gamma (ROR-gamma) signaling pathway - cell viability counter screen (AID 720652; active = well fitted curve in the direction sought with a large enough effect in the repeat runs; an effect the other way counts as inactive or inconclusive;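 note: compound exposure lasted 16 hr before ATP read; % is set by controls: 0 for no effect and ±100 for the full control effect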). In short, it runs like this: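 ATP-based viability readout in the ROR-gamma reporter CHO cells after 16 hr compound exposure under doxycycline induction.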
A short description of test [15]: qHTS assay for small molecule agonists of the antioxidant response element (ARE) signaling pathway measured by Nrf2-dependant transcriptional activity - cell viability counter screen (AID 720653; active = well fitted curve in the direction sought with a large enough effect in the repeat runs; an effect the other way counts as inactive or inconclusive; note: % is set by controls: 0 for no effect and ±100 for the full control effect). To be noted: ARE-bla HepG2 viability, CellTiter-Glo ATP luminescence, 16 h; stronger effect = lower value. In short, it runs like this: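 ARE-bla HepG2 cells treated with compounds for 16 h at 37C; this counter screen measures viability as intracellular ATP by CellTiter-Glo luminescence after 30 min at room temperature.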

A short description of test [16]: qHTS assay for small molecule activators of the nuclear factor-kappa B (NF-kB) signaling pathway (AID 651749; active = well fitted activation curve with a large enough effect in the signal ratio; the % refers to the signal ratio; note: % of control where 0% means no effect). To be noted: NF-kB-bla ME-180 cells, beta-lactamase FRET ratio, 16 h; stronger effect = higher value. The method, boiled down:
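NF-kB-bla ME-180 cells, 2,000/well; 23 nL compound or DMSO pinned; 16 hr, 37C/5% CO2; beta-lactamase FRET read-out.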

A short description of test [17]: qHTS assay to identify small molecules that stimulate interleukin-8 (IL-8) secretion (AID 651758; active = well fitted activation curve with a large enough effect in the signal ratio; the % refers to the signal ratio; note: 0% is about no effect). In short, it runs like this: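 Compounds are added to THP-1 cells (2000 per well) and left 16 hrs at 37 C. A labeled anti-IL-8 antibody pair is then added, and IL-8 secretion is measured by time-resolved FRET after 1-3 hrs at room temperature.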

Where “and” joins values, the source holds several entries; their conditions need not be identical. Identical values can stand only once. Records with an inconclusive call do not appear. Calls of active or inactive are those of the source. Unless noted, calls come from the whole dose curve; as a rule, active = well fitted curve in the direction sought with a large enough effect; inconclusive = small, poorly fitted or top-dose-only effect, or another doubt; inactive = no such curve, though single readings can be large; an effect the other way counts as inactive or inconclusive.

Peroxisome proliferator-activated receptor alpha (Homo sapiens), sequence (Q07869 whole entry, looked up, the tested form may be a part): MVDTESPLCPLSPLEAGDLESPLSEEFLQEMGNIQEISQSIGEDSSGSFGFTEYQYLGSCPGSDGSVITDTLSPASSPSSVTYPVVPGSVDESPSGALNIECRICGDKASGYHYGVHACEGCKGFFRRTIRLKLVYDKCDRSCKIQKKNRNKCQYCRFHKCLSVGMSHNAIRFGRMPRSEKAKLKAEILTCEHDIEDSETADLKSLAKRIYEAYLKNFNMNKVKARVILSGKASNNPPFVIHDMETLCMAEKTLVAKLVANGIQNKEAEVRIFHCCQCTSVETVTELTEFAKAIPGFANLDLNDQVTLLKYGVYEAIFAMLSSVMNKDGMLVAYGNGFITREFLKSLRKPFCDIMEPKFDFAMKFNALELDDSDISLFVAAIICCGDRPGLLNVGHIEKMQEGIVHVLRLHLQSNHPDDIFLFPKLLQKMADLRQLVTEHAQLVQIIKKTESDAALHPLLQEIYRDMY
Tumor necrosis factor (Homo sapiens), sequence (P01375 whole entry, looked up): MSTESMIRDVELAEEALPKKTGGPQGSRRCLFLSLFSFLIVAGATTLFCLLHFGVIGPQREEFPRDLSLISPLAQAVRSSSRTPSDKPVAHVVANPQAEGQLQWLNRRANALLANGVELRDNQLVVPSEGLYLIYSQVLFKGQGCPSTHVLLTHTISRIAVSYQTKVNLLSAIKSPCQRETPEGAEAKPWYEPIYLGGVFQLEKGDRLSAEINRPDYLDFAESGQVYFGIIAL
Nuclear receptor ROR-gamma (Homo sapiens), sequence (P51449 whole entry, looked up): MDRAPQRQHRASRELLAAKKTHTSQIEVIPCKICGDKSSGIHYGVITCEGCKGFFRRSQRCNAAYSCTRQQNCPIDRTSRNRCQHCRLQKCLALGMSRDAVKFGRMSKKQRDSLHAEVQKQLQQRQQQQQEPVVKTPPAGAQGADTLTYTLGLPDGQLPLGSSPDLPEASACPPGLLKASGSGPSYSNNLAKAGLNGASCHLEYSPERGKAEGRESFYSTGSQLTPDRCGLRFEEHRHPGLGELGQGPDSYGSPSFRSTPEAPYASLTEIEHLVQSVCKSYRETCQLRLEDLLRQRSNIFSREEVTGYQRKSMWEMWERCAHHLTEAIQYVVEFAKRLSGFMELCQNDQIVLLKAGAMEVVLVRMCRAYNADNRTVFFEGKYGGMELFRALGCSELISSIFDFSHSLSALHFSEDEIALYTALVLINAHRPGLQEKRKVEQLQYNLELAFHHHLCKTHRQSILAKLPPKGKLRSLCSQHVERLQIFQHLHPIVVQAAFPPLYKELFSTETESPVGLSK
Tyrosine-protein kinase Yes (Homo sapiens), sequence (P07947 whole entry, looked up): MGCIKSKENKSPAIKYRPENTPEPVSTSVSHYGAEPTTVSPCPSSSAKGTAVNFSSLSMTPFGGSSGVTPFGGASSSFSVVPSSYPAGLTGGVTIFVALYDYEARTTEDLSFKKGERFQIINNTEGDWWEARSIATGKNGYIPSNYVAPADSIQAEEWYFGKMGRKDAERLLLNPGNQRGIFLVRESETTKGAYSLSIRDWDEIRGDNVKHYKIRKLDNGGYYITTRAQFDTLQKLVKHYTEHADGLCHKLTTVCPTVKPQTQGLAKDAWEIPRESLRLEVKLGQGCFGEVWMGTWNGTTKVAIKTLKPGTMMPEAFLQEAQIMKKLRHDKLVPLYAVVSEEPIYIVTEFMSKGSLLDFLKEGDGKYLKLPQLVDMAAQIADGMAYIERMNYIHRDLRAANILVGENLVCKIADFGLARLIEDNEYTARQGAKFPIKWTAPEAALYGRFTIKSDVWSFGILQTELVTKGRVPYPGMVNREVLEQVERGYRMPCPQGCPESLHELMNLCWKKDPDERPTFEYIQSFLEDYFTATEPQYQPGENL

With `CC(NC(=O)Cc1cc(F)cc(F)c1)C(=O)NC(C(=O)OC(C)(C)C)c1ccccc1` (stereo not given), in test [1], the viability (% of control) amounted to 90.6%. Moreover, in test [2], the viability, percent of control came to 103%. Further, the Potency result in test [3] and in test [4] was “inactive” throughout. Besides, the compound was called inactive in test [5].
In the case of `Cc1ccccc1`, the Potency entry in [6] is “inactive”. Moreover, the activation in test [7] was 0.393% (inactive) and -4.17% (inactive); in test [11], 0.0379% (inactive) and -2.19% (inactive). For the same compound, the result in test [8], in test [9], in test [10], in [13] and in test [14] was inactive. For the same compound, the max response was 0.399% (inactive) and -0.58% (inactive) in [12]; 6.91% (inactive) and 8.68% (inactive) in test [15].
Turning to `C[C@H]1C[C@H]2[C@@H]3CCC4=CC(=O)C=C[C@]4(C)[C@@]3(F)[C@@H](O)C[C@]2(C)[C@@]1(O)C(=O)CO`, the activation in test [7] was -9.59% (inactive); in test [16] it was -3.68% (inactive); in test [11], -2.62% (inactive). Further, the max response in test [12] was -0.118% (inactive); in test [15] it was -19.2% (inactive).
On to `C[C@@H]1CCN(C(=O)CC#N)C[C@@H]1N(C)c1ncnc2[nH]ccc12`, for which, in [1], the viability (% of control) worked out at 76.9%. Besides, the viability, percent of control in test [2] stood at 97.5%. Further, the Potency result in [3] was “inactive”. In addition, the compound was classed as inactive in test [5].
Take `O=c1cc(C2=CC=CC3Sc4ccccc4SC23)oc(N2CCOCC2)c1` (stereo not given): in test [1], the viability (% of control) was found to be 10.5%. Besides, in test [2], the viability, percent of control worked out at 31.5%. In test [3], the Potency is 8330 nM (active). Further, the Potency result in test [4] is “inactive”. Moreover, the result in [5] was inactive.
On to `O=C(O)CC/C=C\CC[C@H]1[C@@H](N2CCCCC2)[C@@H](O)C[C@@H]1OCc1ccc(-c2ccccc2)cc1`, for which, in test [1], the viability (% of control) is 104%. Besides, in test [2], the viability, percent of control is 105%. Also, the Potency result in test [3] and in test [4] was “inactive” throughout. Moreover, the compound was called inactive in test [5].
For `CCC1(O)CC2CN(CCc3c([nH]c4ccccc34)[C@@](C(=O)OC)(c3cc4c(cc3OC)N(C=O)[C@H]3[C@](O)(C(=O)OC)[C@H](OC(C)=O)[C@]5(CC)C=CCN6CC[C@]43[C@@H]65)C2)C1` (stereo not given in full), the viability (% of control) in test [1] is -0.162%. The viability, percent of control in test [2] was 22.9%. Further, the Potency result in test [4] is “inactive”. The call in [5] was inactive.
Take `NC(=O)Nc1cc(-c2ccc(CN3CCOCC3)c(F)c2)sc1C(=O)N[C@H]1CCCNC1`: in test [1], the viability (% of control) worked out at 1.45%. Moreover, the viability, percent of control in test [2] stood at 10.1%. For the same compound, the Potency is 46.9 nM (active) in [3] and 0.2 nM (active) in test [4]. In addition, in test [5], the result was inactive.
Take `CCCCC/C=C\C/C=C\CCCCCCCC(=O)O`: the Potency result in [6] was “inactive”. In addition, the activation in test [7] was 1.23% (inactive) and -4.95% (inactive); in [11], 0.916% (inactive) and -0.698% (inactive). Also, the compound was classed as inactive in [8], in [9], in test [10], in test [13] and in test [14]. Also, in [12], the Potency is 44.7 µM (active) and 28.2 µM (active). The max response in [15] is -8.45% (inactive) and -16.5% (inactive).
Turning to `CC(O)CO` (stereo not given), the Potency entry in test [6] and in test [17] was “inactive” in each case. Moreover, the activation in [7] is 0.0778% (inactive) and -3.92% (inactive); in test [16], 3.41% (inactive) and -1.36% (inactive); in test [11] it was -1.84% (inactive) and -0.0903% (inactive). Also, the result in test [8], in test [9], in [10], in test [13] and in test [14] was inactive. Moreover, the max response in test [12] was 4.63% (inactive) and -8.84% (inactive); in [15], -5.98% (inactive) and -4.66% (inactive).

Values taken from PubChem BioAssay (NCATS).
